Laboratory results: PubChem BioAssay (NCI)
About 79,000 compounds went through this panel and 15% of them were active in at least one assay; those are over-represented in the sample as a whole. Unmarked numbers belong to inactive results. Activity calls are given as the source filed them. No stated cut-off is given here; in the data, active means growth inhibition above about 70%; inactive means the rest. Where a SMILES comes first, the peptide text is derived from it. [ ]: non-standard residue; d: D form. The star is where a group is joined. mTyr = N[CH](Cc1cccc(O)c1)C(=O)O; Cbz = O=C(OCc1ccccc1)*; OBn = c1ccc(CO*)cc1

Experiment: NCI Yeast Anticancer Drug Screen. Data for the sgs1 mgt1 strain (AID 161);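 further: 0% = growth of cultures given vehicle only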
Conditions: S. cerevisiae sgs1 mgt1 strain, at 50.0 µM, hits give high values
How it was run: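 Mutant yeast exposed to compound; growth scored against vehicle-only wells.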

| Compound | growth inhibition |
| --- | --- |
| CC(/C=N/NS(=O)(=O)c1ccc(C)cc1)=C(c1ccccc1)c1ccccc1 | 82.5% (active) |
| CCOC(=O)Cc1cc(=O)oc2c(CN3CCN(c4ccc(C)cc4)CC3)c(O)ccc12 | 38.2% |
| Clc1ccc(/C=N\Nc2c3ccccc3nc3ccccc23)cc1Cl | 58.4% |
| CNC(=O)c1cc(NC(=O)c2ccc(C(=O)Nc3cc(C(=O)NC)cc(C4=NCCN4)c3)cc2)cc(C2=NCCN2)c1 | 99.3% (active) |
| O=P1(O)c2ccccc2CS(=O)(=O)Cc2ccccc21 | -24.2% |
| CC1=C(C(=O)NCc2ccccc2)C(c2ccccc2[N+](=O)[O-])C(C(=O)NCc2ccccc2)=C(C)N1 | 81.4% (active) |
| Oc1ccc(C2CCCCC2)cc1 | 95.3% (active) |
| CCN(CC)CCOc1cccc2c1C(=O)c1c(O)cccc1C2=O | 71.2% (active) |
| CCN(CC)C1Oc2cc3c(cc2C(c2ccc(OC)cc2)C1C)OCO3 (stereo not given) | 89.3% (active) |
| COc1ccc(C2C3CCCC(C(c4ccc(OC)cc4)N2C)C32NC(=O)NC2=O)cc1 (stereo not given) | 97.8% (active) |
| Clc1ccc(SSc2ccc(Cl)cn2)nc1 | 57.9% |
| CN=c1sc2c(n1C)C(=O)c1ccccc1C2=O | 87.8% (active) |
| O=C(Nc1cccc(Cl)c1)OCCOC(=O)Nc1cccc(Cl)c1 | 99.3% (active) |
| O=[N+]([O-])c1ccc2c(c1)Cc1cc(Cl)ccc1-2 | -11.4% |
| Cc1c(-c2ccccc2)ccnc1/C=N/NC(=S)NCCc1ccccc1 | 75.5% (active) |
| O=C(O)CCC(=O)NCCNC(=O)CC(=O)O | 43% |
| Cc1cc2c(cc1S(=O)(=O)O)C1C(C3C2C2(Cl)C(Cl)=C(Cl)C3(Cl)C2(Cl)Cl)C2(Cl)C(Cl)=C(Cl)C1(Cl)C2(Cl)Cl (stereo not given) | 86.8% (active) |
| O=C1/C(=C/c2ccccc2)CNC/C1=C\c1ccccc1 | 95.2% (active) |
| Cc1ccc2c(c1)-c1cc(C)ccc1C2(O)c1ccccc1 | 93.7% (active) |
| CCCc1cc2c(cc1COc1ccccc1C(=O)O)OCO2 | 38.4% |

| Compound | growth inhibition |
| --- | --- |
| O=C1OC(c2ccc3c(c2)OCO3)Sc2ccccc21 (stereo not given) | 23.4% |
| Cc1cc(NC(=S)SCc2ccc(Cl)cc2)ccc1F | 97.8% (active) |
| NC(=O)CC1CCC(c2ccccc2)CC1 (stereo not given) | 77.3% (active) |
| [O-]c1c2cc(-[n+]3c(-c4ccccc4)cc(-c4ccccc4)cc3-c3ccccc3)cc1CO[C@@H](c1ccccc1)[C@H](c1ccccc1)OCc1cccc(n1)CO[C@@H](c1ccccc1)[C@H](c1ccccc1)OC2 | 90.5% (active) |
| OCCN(CCO)c1cc(/C=C/c2ccnc3ccccc23)nc2ccccc12 | 28.6% |
| COC(=O)C(Cc1cccc(O)c1)NC(=O)C(CC(=O)OCc1ccccc1)NC(=O)OCc1ccccc1 (stereo not given) (Cbz-Asp(OBn)-[mTyr]-OMe; configuration not given here) | 85.7% (active) |
| COc1cc[c]([Sn]([c]2ccc(OC)cc2)([c]2ccc(OC)cc2)[c]2ccc(OC)cc2)cc1 | 80.8% (active) |
| COC(=O)CCCCCOS(=O)(=O)c1ccc(C)cc1 | 21.9% |
| O=S(=O)(C#Cc1ccccc1)c1ccccc1 | 99.4% (active) |
| N#CC1(C#N)C(C#N)(C#N)C12CCCCCC2 | 99.5% (active) |
| CCOC(=O)/C(C)=N/Nc1cc(Cl)ccc1O | 58% |
| N/C(CC(=O)NOC(=O)c1ccccc1)=N/OC(=O)c1ccccc1 | 99.5% (active) |
| C/C(=N\NC(=S)N1CCC(C)CC1)c1ncccn1 | 99.3% (active) |
| Cc1ccc(S(=O)(=O)OCC(/C=N/NC(N)=O)OCOC(C)/C=N/NC(N)=O)cc1 (stereo not given) | 1.95% |
| CN1COc2c(Cl)cc(Cl)cc2C1 | -5.15% |
| c1ccc2cc3c(cc2c1)Nc1c2ccccc2nc2cccc-3c12 | 79.4% (active) |
| CCCCN(CCCC)S(=O)(=O)c1ccccc1 | 7.85% |
| Cc1cccc(N2C(c3ccccc3)c3ccc(C)cc3NS2=O)c1 (stereo not given) | 99.1% (active) |
| CN(C)c1ccc(/C=N/c2nc(-c3ccccc3)cs2)cc1 | 98% (active) |
| O=C1c2ccccc2-c2nc3ncccc3cc21 | 42.2% |

Experiment: NCI Yeast Anticancer Drug Screen. Data for the cln2 rad14 strain (AID 165);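 further: 0% = growth equal to vehicle treated cultures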
Conditions: S. cerevisiae cln2 rad14 strain, at 5.0 µM (retest, dose inferred, filed as 0.5), hits give high values
How it was run: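 Compounds are applied to the cln2 rad14 yeast strain, and growth is then compared with that of vehicle-treated cultures to give inhibition.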

| Compound | growth inhibition |
| --- | --- |
| CC(/C=N/NS(=O)(=O)c1ccc(C)cc1)=C(c1ccccc1)c1ccccc1 | -10% |
| CCOC(=O)Cc1cc(=O)oc2c(CN3CCN(c4ccc(C)cc4)CC3)c(O)ccc12 | 8% |
| Clc1ccc(/C=N\Nc2c3ccccc3nc3ccccc23)cc1Cl | -3% |
| CNC(=O)c1cc(NC(=O)c2ccc(C(=O)Nc3cc(C(=O)NC)cc(C4=NCCN4)c3)cc2)cc(C2=NCCN2)c1 | 0% |
| O=P1(O)c2ccccc2CS(=O)(=O)Cc2ccccc21 | 16% |
| CC1=C(C(=O)NCc2ccccc2)C(c2ccccc2[N+](=O)[O-])C(C(=O)NCc2ccccc2)=C(C)N1 | -4% |
| Oc1ccc(C2CCCCC2)cc1 | -4% |
| CCN(CC)CCOc1cccc2c1C(=O)c1c(O)cccc1C2=O | 5% |
| CCN(CC)C1Oc2cc3c(cc2C(c2ccc(OC)cc2)C1C)OCO3 (stereo not given) | 1% |
| COc1ccc(C2C3CCCC(C(c4ccc(OC)cc4)N2C)C32NC(=O)NC2=O)cc1 (stereo not given) | 2% |
| Clc1ccc(SSc2ccc(Cl)cn2)nc1 | -4% |
| CN=c1sc2c(n1C)C(=O)c1ccccc1C2=O | 21% |
| O=C(Nc1cccc(Cl)c1)OCCOC(=O)Nc1cccc(Cl)c1 | 2% |
| O=[N+]([O-])c1ccc2c(c1)Cc1cc(Cl)ccc1-2 | -5% |
| Cc1c(-c2ccccc2)ccnc1/C=N/NC(=S)NCCc1ccccc1 | 42% |
| O=C(O)CCC(=O)NCCNC(=O)CC(=O)O | -52% |
| Cc1cc2c(cc1S(=O)(=O)O)C1C(C3C2C2(Cl)C(Cl)=C(Cl)C3(Cl)C2(Cl)Cl)C2(Cl)C(Cl)=C(Cl)C1(Cl)C2(Cl)Cl (stereo not given) | 33% |
| O=C1/C(=C/c2ccccc2)CNC/C1=C\c1ccccc1 | 10% |
| Cc1ccc2c(c1)-c1cc(C)ccc1C2(O)c1ccccc1 | -7% |
| CCCc1cc2c(cc1COc1ccccc1C(=O)O)OCO2 | -2% |

| Compound | growth inhibition |
| --- | --- |
| O=C1OC(c2ccc3c(c2)OCO3)Sc2ccccc21 (stereo not given) | -2% |
| Cc1cc(NC(=S)SCc2ccc(Cl)cc2)ccc1F | -7% |
| NC(=O)CC1CCC(c2ccccc2)CC1 (stereo not given) | 2% |
| [O-]c1c2cc(-[n+]3c(-c4ccccc4)cc(-c4ccccc4)cc3-c3ccccc3)cc1CO[C@@H](c1ccccc1)[C@H](c1ccccc1)OCc1cccc(n1)CO[C@@H](c1ccccc1)[C@H](c1ccccc1)OC2 | 97% (active) |
| OCCN(CCO)c1cc(/C=C/c2ccnc3ccccc23)nc2ccccc12 | -1% |
| COC(=O)C(Cc1cccc(O)c1)NC(=O)C(CC(=O)OCc1ccccc1)NC(=O)OCc1ccccc1 (stereo not given) (Cbz-Asp(OBn)-[mTyr]-OMe; configuration not given here) | 9% |
| COc1cc[c]([Sn]([c]2ccc(OC)cc2)([c]2ccc(OC)cc2)[c]2ccc(OC)cc2)cc1 | -9% |
| COC(=O)CCCCCOS(=O)(=O)c1ccc(C)cc1 | -3% |
| O=S(=O)(C#Cc1ccccc1)c1ccccc1 | 7% |
| N#CC1(C#N)C(C#N)(C#N)C12CCCCCC2 | 13% |
| CCOC(=O)/C(C)=N/Nc1cc(Cl)ccc1O | -62% |
| N/C(CC(=O)NOC(=O)c1ccccc1)=N/OC(=O)c1ccccc1 | 6% |
| C/C(=N\NC(=S)N1CCC(C)CC1)c1ncccn1 | -7% |
| Cc1ccc(S(=O)(=O)OCC(/C=N/NC(N)=O)OCOC(C)/C=N/NC(N)=O)cc1 (stereo not given) | 1% |
| CN1COc2c(Cl)cc(Cl)cc2C1 | -3% |
| c1ccc2cc3c(cc2c1)Nc1c2ccccc2nc2cccc-3c12 | 25% |
| CCCCN(CCCC)S(=O)(=O)c1ccccc1 | -1% |
| Cc1cccc(N2C(c3ccccc3)c3ccc(C)cc3NS2=O)c1 (stereo not given) | 1% |
| CN(C)c1ccc(/C=N/c2nc(-c3ccccc3)cs2)cc1 | 2% |
| O=C1c2ccccc2-c2nc3ncccc3cc21 | 6% |
